A selection: hits, their analogues and other compounds. The true share with any hit is near 21%.
TDP1 cell noCPT – qHTS for Inhibitors of human tyrosyl-DNA phosphodiesterase 1 (TDP1): qHTS in cells in absence of CPT; DT40 Tdp1-/- hTDP1 cells, no CPT, ATP luminescence, 48 h; 420,000 compounds, 15% hits; Potency, µM (top dose mostly 46.2 µM), for the others: at the top dose activity change, negative = growth inhibition, hits mostly inhibitors; AID 686978, 2013; also: potency is read from the fitted curve at half-maximal effect; % is scaled to controls: 0 for no effect and ±100 for the full control effect; nearly all actives have a fitted effect of over 55% in size
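A cellular qHTS used chicken DT40 cells lacking endogenous Tdp1 but carrying stably transfected human TDP1. Compounds were applied without camptothecin, and cell growth kinetics were judged by ATP-dependent luminescence after ≥48 hr.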
DRD3 antagonist – antagonists of human D3 dopamine receptor; P35462; D3R cells, DiscoveRx beta-arrestin luminescence, antagonist mode; stronger effect = lower value; max response, negative = inhibition, %; 360,000 compounds, 2.5% hits; AID 652054; in the data active = max response below about -50%; inconclusive = no clear call, values can overlap the other calls; also: % is scaled to controls: 0 for no effect and ±100 for the full control effect
Target sequence (P35462 whole entry, looked up): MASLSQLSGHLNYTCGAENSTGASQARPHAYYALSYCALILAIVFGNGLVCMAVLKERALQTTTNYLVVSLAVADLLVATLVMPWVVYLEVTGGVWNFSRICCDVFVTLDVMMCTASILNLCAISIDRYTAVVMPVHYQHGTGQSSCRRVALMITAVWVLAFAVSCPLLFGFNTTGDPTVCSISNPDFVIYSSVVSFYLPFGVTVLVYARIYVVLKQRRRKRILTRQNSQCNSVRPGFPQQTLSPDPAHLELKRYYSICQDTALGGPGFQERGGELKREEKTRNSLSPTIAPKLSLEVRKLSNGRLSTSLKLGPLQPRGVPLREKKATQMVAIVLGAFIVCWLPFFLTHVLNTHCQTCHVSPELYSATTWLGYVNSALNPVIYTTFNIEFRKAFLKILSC
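Cells expressing the human receptor were seeded at 1500 cells/well, incubated overnight at 37 degrees C in 5% CO2, then exposed to library compounds with dopamine controls for 90 minutes at 37 degrees C before luminescent detection.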
D3 ag – activates the human D3 dopamine receptor; P35462; D3R DiscoveRx beta-arrestin cells, luminescence, 90 min; max activation, %; 410,000 compounds, 0.58% hits; AID 652048; in the data active = max activation above about 30%; also: 0% is about no effect
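Agonist-mode cell screen: cells plated at 1500/well and incubated overnight at 37 °C, then exposed to library compounds for 90 min at 37 °C. Detection reagent was added for 30–60 min at room temperature, and luminescence was read.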
IL1B secr inh – blocks inflammasome-driven IL-1 beta release. THP-1 LPS/ATP IL-1B secretion, AlphaLISA, 16 h; stronger effect = lower value. activity change, % at 57.5 µM. 360,000 compounds, 4.7% hits. AID 743279; in the data active = activity change below about -50%; inconclusive = mostly about -30% to -49%; also: % is scaled to controls: 0 for no effect and ±100 for the full control effect
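THP-1 cells pretreated 1 hr with compounds (up to 57.5 uM final), then stimulated with LPS (250 ng/mL final) plus ATP (1.25 mM final); secreted IL-1B measured by AlphaLISA after 16 hr, decreased signal indicating inhibition.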
ClpP mod – qHTS Assay for Activators of ClpP; ATP-dependent Clp protease proteolytic subunit (Bacillus subtilis (strain 168)), P80244; purified B. subtilis ClpP, FRET peptide cleavage, 20 min; Potency, µM (titrated, usually from 57.5 µM), for the others: at the highest dose activity change, negative = active; 340,000 compounds, 1.9% hits; active = well fitted falling curve with a large enough effect; inconclusive = small, poorly fitted or top-dose-only effect; inactive = no such curve, though single readings can be large or run the other way; also: potency is read from the fitted curve at half-maximal effect; the source files actives as falling curves though it sought activators and does not explain the sign; nearly all actives have a fitted effect of over 65% in size
Target sequence (P80244 whole entry, looked up): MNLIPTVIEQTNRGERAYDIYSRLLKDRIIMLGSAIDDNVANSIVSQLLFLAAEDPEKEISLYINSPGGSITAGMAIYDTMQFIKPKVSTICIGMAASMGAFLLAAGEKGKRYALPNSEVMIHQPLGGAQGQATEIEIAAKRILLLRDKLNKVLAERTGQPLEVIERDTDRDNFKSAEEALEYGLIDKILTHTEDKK
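ClpP 10 microg/mL final, pH 8 Tris/KCl buffer with BSA, glycerol, Tween-20; compound pinned in; FRET-FV substrate; RT 20 min; Ex320/Em430; ΔFRET vs ADEP 5.8 microM, DMSO, no enzyme.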
DT40 TDP1 CPT – growth inhibition of DT40 Tdp1-/-;hTDP1 cells with camptothecin (screen for TDP1 inhibitors). chicken DT40 Tdp1-/-;hTDP1 cells + 20 nM CPT, ATP luminescence, 48 h. Potency, µM (doses to about 46.2 µM), for inactives: top-dose activity change, negative = growth inhibition, actives largely listed as inhibitors. 420,000 compounds, 12% hits; also: potency is read from the fitted curve at half-maximal effect; % is scaled to controls: 0 for no effect and ±100 for the full control effect; nearly all actives have a fitted effect of over 55% in size
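Chicken DT40 Tdp1-/- cells complemented with human TDP1, 400 cells/well, exposed to compounds plus 20 nM camptothecin for at least 48 h at 37 C; viability read as ATP content by CellTiter-Glo luminescence.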
Numbers without * were called inactive; ? = inconclusive; . = no result given. Unless noted, calls follow the shape of the dose curve; as a rule, active = well fitted inhibition curve with a large enough effect; inconclusive = small, poorly fitted or top-dose-only effect; inactive = flat fitted curve, though single readings scatter.

SMILES	TDP1 cell noCPT	DRD3 antagonist	D3 ag	IL1B secr inh	ClpP mod	DT40 TDP1 CPT
COc1cc(Nc2nc(SCC(=O)c3ccc(Cl)c(Cl)c3)nc3ccccc23)cc(OC)c1	0.65µM*	.	15	.	-18%	1.3µM*
CCOC(=O)C1CCN(C(=O)COc2ccc(S(=O)(=O)N3CCOCC3)cc2C)CC1	-14%	8	7	8	.	-20%
COc1ccc(C(=O)Oc2cccc(Nc3ncnc4ccccc34)c2)cc1OC	18µM*	41	13	0	-9%	?
C[C@H](c1ccccc1)N1C[C@@H](COCc2ccccc2)Oc2cc(N3CC[C@@H](N(C)C)C3)ccc2S1(=O)=O	?	40	-4	-6	-10%	18µM*
Cc1ccc(Cl)cc1N1CCN(C(=O)c2nn(C)c3c2CS(=O)(=O)c2ccccc2-3)CC1	12µM*	.	13	.	-21%	21µM*
CCC/C(=C1/c2ccccc2C(=O)N1c1ccccc1)c1ccc(O[C@@H]2CCCCO2)cc1	16µM*	-6	1	42	-5%	?
COc1ccc(C(C)=O)cc1COC(=O)CCNS(=O)(=O)c1ccc(C)c(C)c1	-20%	0	5	-8	-5%	-1%
COc1cc(OC)cc(-c2noc(-c3csc([C@@H]4C[C@H](O)[C@@H](CO)O4)n3)n2)c1	15µM*	57	2	?	1%	?
O=P(CCc1ccccc1)(c1ccccc1)c1ccccc1	-22%	-12	-6	0	.	-2%
CN1CCN(c2cc(-c3ccccc3C(F)(F)F)ncn2)CC1	9%	.	.	.	.	4%
Cc1ccc(Sc2ccc(CN3CCCC3)cc2[N+](=O)[O-])cc1	5.8µM*	-79*	-20	0	-3%	6.5µM*
O=C(c1cc2c(=O)[nH]c3ccccc3c2s1)N1CCN(c2ccc(F)cc2)CC1	?	.	1	.	-9%	?
COCCN(C(=O)COC(=O)CSc1ccc(Cl)cc1)c1c(N)n(Cc2ccccc2)c(=O)[nH]c1=O	-4%	-2	-8	-10	-2%	-11%
CCn1c(SCC(=O)NC(C)(C)C)nnc1-c1ccncc1	9%	4	1	3	0%	-2%
CC1(C)CC(=O)C=C(Nc2ccc([N+](=O)[O-])cc2)C1	-5%	20	6	20	.	-19%
CCc1nnc(NC(=O)CSc2nc3[nH]ncc3c(=O)[nH]2)s1	-1%	4	4	13	.	7%
O=C(COc1ccccc1)Nc1ccc2nc(SCC(=O)N3CCOCC3)sc2c1	15µM*	.	11	.	-2%	18µM*
CCOc1ccc(NC2SC(=O)N(Cc3ccccc3)C2=O)cc1 (centres undefined)	-15%	.	2	.	1%	7%
O=C(c1cc(COc2ccc3ncccc3c2)on1)N1CCCC1	6.5µM*	18	15	11	-14%	7.3µM*
CN(C(=O)C1CCC(=O)N(Cc2cccc(F)c2)C1)C1CCCCC1 (centres undefined)	?	7	3	17	1%	?
COC(=O)c1ccc(COc2cccc3c2CCN(Cc2ccccc2)C3=O)o1	?	0	2	-3	-3%	?
CC(C)Oc1ccc(C(=O)OC(C)C(=O)Nc2nc(-c3cccc([N+](=O)[O-])c3)cs2)cc1 (centres undefined)	26µM*	1	2	-3	1%	16µM*
CC(C)CNC(=O)C1(C)CCCN1Cc1ccc(S(C)(=O)=O)cc1 (centres undefined)	-7%	?	-15	-22	-3%	-28%
Cc1cccc(NC(=O)CC2C(=O)NCCN2C(=O)Nc2ccc(Cl)cc2)c1 (centres undefined)	-26%	-4	-2	?	2%	?
Cn1c(-c2ccc3c(c2)OCO3)cnc1NCc1ccc(Cl)cc1	18µM*	-26	-3	0	?	?
SMILES	TDP1 cell noCPT	DRD3 antagonist	D3 ag	IL1B secr inh	ClpP mod	DT40 TDP1 CPT
CN(Cc1ccc(Cl)c(Cl)c1)C(c1cc2ccccc2o1)c1nnnn1C(C)(C)C (centres undefined)	21µM*	4	3	0	-1%	?
CCc1c(C)nc2ncnn2c1N1CCCC(C(=O)Nc2cc(F)ccc2C)C1 (centres undefined)	21µM*	11	0	-5	-2%	16µM*
O=C(NCCc1ccccc1)c1cc(Sc2cccc(Cl)c2)nc2ccccc12	16µM*	.	5	.	?	?
CCN1CCC(N(Cc2ccc(F)cc2)C(=O)Nc2cccc(C(F)(F)F)c2)CC1	16µM*	.	-19	.	-1%	16µM*
COc1ccc(-n2ncc3c(N4CCN(c5cccc(C)c5)C(C)C4)ncnc32)cc1 (centres undefined)	10µM*	.	5	.	-24%	2.9µM*
Cc1cccc(C2N3CC4(C(C)C)CN2CC(C(C)C)(C3)C4=O)c1 (centres undefined)	.	.	-8	.	0%	.
CC1CCN(S(=O)(=O)c2ccc3c(c2)N(CC(=O)NCCCN(Cc2ccccc2)C(C)C)C(=O)CO3)CC1	?	-12	-7	?	-3%	?
Cc1ccc(-c2nc3c(Cl)cc(C(F)(F)F)cn3c2Cc2ccsc2)cc1	?	-59*	-1	20	-7%	?
COc1cccc(NC(=O)CN(C)C(=O)c2ccc3ccccc3c2)c1	2%	-11	4	17	0%	-3%
CCCC1=[N+](CC(C)=O)CCn2c(C)ccc21	2.3µM*	-18	-5	-1	4%	3.3µM*
COc1ccc(OCC(=O)Nc2cc(-c3nn(C)c(=O)c4ccccc34)ccc2OC)cc1	16µM*	-62*	4	-2	-24%	16µM*
Cc1cc(C)c(NC(=O)COc2cccnc2[N+](=O)[O-])c(C)c1	-6%	6	-5	38	-1%	1%
CCN1CCCC1CNC(=O)C1CCN(Cc2nc(-c3cccc(Br)c3)oc2C)CC1 (centres undefined)	2.9µM*	?	-6	-83*	0%	5.8µM*
COCCn1c(=NC(=O)CSC(C)=O)sc2cc(OC)ccc21	?	-2	0	-21	-9%	?
COc1ccccc1CC(=O)Nc1cc2oc3ccccc3c2cc1OC	16µM*	7	2	-22	32µM*	26µM*
COc1ccc2ccc(C(C)(C(C)=O)C(=O)OC(C)C)cc2c1 (centres undefined)	?	-13	-6	39	-6%	?
COc1ccc(C2=NC(c3ccccc3)=Nc3ccc(C)cc3N2)cc1	21µM*	.	-10	.	0%	26µM*
CNC(=S)NNC(=O)c1ccccc1Cl	0%	7	-4	2	-1%	3%
O=C(Nc1ccc(N2CCOCC2)cc1Cl)C1CCN(C(=O)OCc2ccccc2)CC1	16µM*	24	-1	0	0%	?

Screening results: PubChem, National Center for Advancing Translational Sciences (NCATS)
